Measured values: the OligoGym collection

Each sequence was assayed against SOHLH2 (assay: pooled miR-30 sensor sort-seq; sequence = guide strand). Conditions: shRNA.
Also: reference of the scale not given here.

| Sequence | sensor-assay potency score (higher = more potent) |
| --- | --- |
| TTCGCTGTAGGACCTCTGCAGG | -0.848 |
| TATATTTCACATAATCAACTGT | 0.64 |
| TTCTCGAACTCTGACAACGAAG | -1.44 |
| TAGATTGTCAAACTGCGCCCAG | -0.465 |
| TTTGATATTAGGTCTTTGGGTG | -0.0455 |
| TTCAGTTAAAGCAATATCCATT | -0.431 |

Each sequence was assayed against SORCS2 in the same assay as above. Conditions: shRNA.

| Sequence | sensor-assay potency score (higher = more potent) |
| --- | --- |
| TATTCCTATAGACTTACACTAA | -0.686 |
| TTTGGTCACTCGCTCTTGCAGA | -0.75 |
| TTCTTTATATTCCACCAGCTGT | -1.25 |
| TTTCCTTTTGAACTTGTAGAGG | -1.02 |
| TAGACTTACACTAACATCCCTG | 0.646 |
| TAGAGCTTGCTCTCCTTTGTGT | 0.276 |
| TTGAGGACAACTTGTAGGGTGG | -0.426 |
| TTACTCAACAAGGAGCGGGTGC | -0.482 |
| AAAGAAGATGTAATCGTCCTGC | 0.216 |
| TAGAAATTGTCGATGACGGTGG | 0.449 |
| TTCTTCTTTATATTCCACCAGC | -0.916 |
| TTTTACTCAACAAGGAGCGGGT | -0.478 |

What follows are sequences tested against SOX21 in the same assay as above. Conditions: shRNA.

| Sequence | sensor-assay potency score (higher = more potent) |
| --- | --- |
| TTAACTTTGATATTCGCTCAAA | -0.537 |
| TAGTAGTTTGTTGTTGTTGTTT | -0.802 |
| ATGAACAGAGTGATAGTCGGAT | 0.0793 |
| TAATCTTCGATAAAATTGCGAT | -0.606 |
| TTTGAGTCTAAAGTCGACTCAA | 0.154 |
| TTGAGTCTAAAGTCGACTCAAA | -1.13 |
| TTAAATTAGAAGGTCACACTAG | 0.0223 |
| TTCTATGTACATACAAACCGGG | -0.494 |
| TTAATCTTCGATAAAATTGCGA | -0.173 |
| TCTATGTACATACAAACCGGGC | -1.15 |
| TAAATTAGAAGGTCACACTAGA | 0.55 |

The sequences below were run against SPAM1 in the same assay as above. Conditions: shRNA.

| Sequence | sensor-assay potency score (higher = more potent) |
| --- | --- |
| TTGAATAGCAAAATTATCTGGG | 0.668 |
| TTTCCTTATACACACTCCTTGC | -0.862 |
| TTTTCCTTATACACACTCCTTG | -0.634 |
| ATACTAACAATGAACATTGTGG | -0.0586 |
| TTGAGGTTCTTCTGTCTCCATG | -1.06 |
| TATTGTAACACCTTGCCCGGTG | -0.194 |
| TCTATCTTTGTAACTTGCCTTC | -0.492 |
| TTTCATTCCACAACCAGCTGAG | 0.0511 |
| TAACAATGAACATTGTGGCAGA | -0.131 |
| TTTATTTCTACATTGAAGCAAC | -0.796 |
| TAATTGTCTAGGAGCAAGCAAG | -1.53 |
